# Data published in PubChem BioAssay (Tox21).
# Results filed as inconclusive are left out. Where a call stands in place of a potency, no number is given. Activity calls are given as the source filed them. Unless noted, calls come from the whole dose curve; as a rule, active = well fitted curve in the direction sought with a large enough effect in the repeat runs; inconclusive = weak or mixed curves; inactive = flat fitted curve, though single readings scatter.
# Test system: not listed separately
# Assay: qHTS assay to test for compound auto fluorescence at 460 nm (blue) in HepG2 cells (AID 720687)
# Conditions: autofluorescence 405/460 nm, 1 h; series mostly up to 91.3 µM
# Summary of the method: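 Blue-channel autofluorescence (Ex/Em 405/460 nm, triamterene-equivalent) was measured after 1 hr compound exposure at 37 C, 5% CO2. Cells were HepG2, plated overnight at 37 C in MEM plus 10% FBS.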
row,Structure (SMILES),Potency
1,CCCCOCCOC(=O)c1ccccc1C(=O)OCCOCCCC,inactive
2,O=C(O)CP(=O)(O)O,inactive
3,O=C(Nc1ccccc1SSc1ccccc1NC(=O)c1ccccc1)c1ccccc1,inactive
4,CC(N)=O,inactive
5,NC12CC3CC(CC(C3)C1)C2,inactive
6,Cc1cccc(O)c1C,inactive
7,[Cl][In]([Cl])[Cl],inactive
8,BrC1CCC(Br)C(Br)CCC(Br)C(Br)CCC1Br (stereo not given),inactive
9,Nc1nc(=S)c2[nH]cnc2[nH]1,inactive
10,O=C(Oc1ccccc1)c1ccccc1O,inactive
11,CC(C)CCOCc1ccccc1,inactive
12,Cc1ccc(-c2cc(C(F)(F)F)nn2-c2ccc(S(N)(=O)=O)cc2)cc1,inactive
13,CN(C)c1ccc(C(=C2C=CC(=[N+](C)C)C=C2)c2ccccc2)cc1,inactive
14,CCCCC/C=C/CC1CC(=O)OC1=O (stereo not given),inactive
15,C=CC(=O)OCCCCCCOC(=O)C=C,inactive
16,Cc1occc(=O)c1OC(=O)C(C)C,inactive
17,Nc1ccc(O)cc1,inactive
18,O=C1OC2(c3ccc(O)cc3Oc3cc(O)ccc32)c2ccccc21,inactive
19,CCC(C)(Oc1ccc(C2(c3ccc(OC(C)(CC)C(=O)O)cc3)CCCCC2)cc1)C(=O)O (stereo not given),inactive

row,Structure (SMILES),Potency
1,O=Cc1ccc(Cl)cc1,inactive
2,Cc1ccnc2c1NC(=O)c1cccnc1N2C1CC1,inactive
3,CC(=O)OCC1=C(C(=O)O)N2C(=O)[C@@H](NC(=O)Cc3cccs3)[C@H]2SC1,inactive
4,O=Nc1ccc(Nc2ccccc2)cc1,inactive
5,CC1=C(C=O)C(C)(C)CC=C1,inactive
6,CC[C@H]1CN2CCc3cc(OC)c(OC)cc3[C@@H]2C[C@@H]1C[C@H]1NCCc2cc(OC)c(OC)cc21,inactive
7,CC(C)(C)c1cc(C(C)(C)C)c(O)c(C(C)(C)C)c1,inactive
8,Nc1cc(S(=O)(=O)O)cc2cc(S(=O)(=O)O)cc(O)c12,inactive
9,CC(C)(C)c1ccccc1,inactive
10,O=C(O)CCc1ccccc1,inactive
11,CCC[C@H](N[C@@H](C)C(=O)N1[C@H](C(=O)O)C[C@@H]2CCCC[C@@H]21)C(=O)OCC,inactive
12,CN(C)c1ccc2nc3ccc(=[N+](C)C)cc-3sc2c1,inactive
13,CCCCC(CC)COC(=O)CC(C(=O)OCC(CC)CCCC)S(=O)(=O)O (stereo not given),inactive
14,Nc1nc2ccccc2[nH]1,inactive
15,Cc1ccc(S(=O)(=O)Oc2ccc(N=Nc3ccc(-c4ccc(N=Nc5c(O)ccc6cc(S(=O)(=O)O)cc(S(=O)(=O)O)c56)c(C)c4)cc3C)cc2)cc1,inactive
16,CC[C@@H](N)CO,inactive
17,Cc1cc(C(C)(C)C)c(O)c(C(C)(C)C)c1,inactive
18,CCN(CC)C(=O)Nc1ccc(OCC(O)CNC(C)(C)C)c(C(C)=O)c1 (stereo not given),inactive

# Biological target: Glucocorticoid receptor (Homo sapiens) (UniProt P04150)
# Sequence (P04150 whole entry, looked up): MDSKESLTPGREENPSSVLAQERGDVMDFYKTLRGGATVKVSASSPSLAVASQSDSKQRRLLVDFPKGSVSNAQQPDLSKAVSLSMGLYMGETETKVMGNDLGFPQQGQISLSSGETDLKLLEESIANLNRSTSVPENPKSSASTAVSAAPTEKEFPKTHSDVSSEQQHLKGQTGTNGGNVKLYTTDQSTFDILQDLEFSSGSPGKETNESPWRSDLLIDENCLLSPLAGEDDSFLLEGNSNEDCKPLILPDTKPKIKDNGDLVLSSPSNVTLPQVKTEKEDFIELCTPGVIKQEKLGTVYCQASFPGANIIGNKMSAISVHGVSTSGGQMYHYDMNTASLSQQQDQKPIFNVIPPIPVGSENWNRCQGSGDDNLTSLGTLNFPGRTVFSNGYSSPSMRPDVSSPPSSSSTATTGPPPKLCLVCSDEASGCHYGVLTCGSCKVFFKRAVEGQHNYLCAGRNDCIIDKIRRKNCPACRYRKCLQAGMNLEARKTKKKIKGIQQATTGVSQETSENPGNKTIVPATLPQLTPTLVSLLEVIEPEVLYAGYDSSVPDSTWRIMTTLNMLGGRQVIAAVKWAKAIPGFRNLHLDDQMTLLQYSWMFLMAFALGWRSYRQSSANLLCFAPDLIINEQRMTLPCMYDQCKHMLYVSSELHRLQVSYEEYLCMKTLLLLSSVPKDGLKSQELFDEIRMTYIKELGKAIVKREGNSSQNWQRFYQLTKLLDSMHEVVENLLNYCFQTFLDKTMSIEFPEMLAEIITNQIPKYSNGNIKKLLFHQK
# Assay: qHTS assay to identify small molecule agonists of the glucocorticoid receptor (GR) signaling pathway (AID 720691; active = well fitted activation curve with a large enough effect in the signal ratio in the repeat runs, not every such curve was filed as active; the % refers to the signal ratio)
# Conditions: GR-bla HeLa, beta-lactamase reporter ratio, 18 h; series mostly up to 62.4 µM
# Summary of the method: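 Measures GR pathway activation through a GRE-beta-lactamase reporter stably integrated in HeLa cells, with 18 h compound treatment at 37 C and fluorescence detection using a FRET substrate.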
row,Structure (SMILES),Potency
1,O=C(O)CP(=O)(O)O,inactive
2,CC(N)=O,inactive
3,NC12CC3CC(CC(C3)C1)C2,inactive
4,Cc1cccc(O)c1C,inactive
5,[Cl][In]([Cl])[Cl],inactive
6,O=C(Oc1ccccc1)c1ccccc1O,inactive
7,CC(C)CCOCc1ccccc1,inactive
8,CN(C)c1ccc(C(=C2C=CC(=[N+](C)C)C=C2)c2ccccc2)cc1,inactive
9,C=CC(=O)OCCCCCCOC(=O)C=C,inactive
10,Cc1occc(=O)c1OC(=O)C(C)C,inactive
11,CCC(C)(Oc1ccc(C2(c3ccc(OC(C)(CC)C(=O)O)cc3)CCCCC2)cc1)C(=O)O (stereo not given),inactive
12,Cc1ccnc2c1NC(=O)c1cccnc1N2C1CC1,inactive
13,CC(=O)OCC1=C(C(=O)O)N2C(=O)[C@@H](NC(=O)Cc3cccs3)[C@H]2SC1,inactive
14,CC1=C(C=O)C(C)(C)CC=C1,inactive
15,CC[C@H]1CN2CCc3cc(OC)c(OC)cc3[C@@H]2C[C@@H]1C[C@H]1NCCc2cc(OC)c(OC)cc21,inactive
16,CC(C)(C)c1cc(C(C)(C)C)c(O)c(C(C)(C)C)c1,inactive
17,Nc1cc(S(=O)(=O)O)cc2cc(S(=O)(=O)O)cc(O)c12,inactive
18,O=C(O)CCc1ccccc1,inactive
19,CCC[C@H](N[C@@H](C)C(=O)N1[C@H](C(=O)O)C[C@@H]2CCCC[C@@H]21)C(=O)OCC,inactive
20,CCCCC(CC)COC(=O)CC(C(=O)OCC(CC)CCCC)S(=O)(=O)O (stereo not given),inactive
21,Nc1nc2ccccc2[nH]1,inactive
22,Cc1ccc(S(=O)(=O)Oc2ccc(N=Nc3ccc(-c4ccc(N=Nc5c(O)ccc6cc(S(=O)(=O)O)cc(S(=O)(=O)O)c56)c(C)c4)cc3C)cc2)cc1,inactive
23,Cc1cc(C(C)(C)C)c(O)c(C(C)(C)C)c1,inactive
24,CCN(CC)C(=O)Nc1ccc(OCC(O)CNC(C)(C)C)c(C(C)=O)c1 (stereo not given),inactive

# Biological target: Glucocorticoid receptor (Homo sapiens) (UniProt P04150)
# Assay: qHTS assay to identify small molecule antagonists of the glucocorticoid receptor (GR) signaling pathway (AID 720692; active = well fitted inhibition curve with a large enough effect in the signal ratio in the repeat runs, not every such curve was filed as active; the % refers to the signal ratio)
# Conditions: GR-bla HeLa, beta-lactamase FRET ratio, dexamethasone-stimulated, 18 h; series mostly up to 58.5 µM
# Summary of the method: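 Tox21 10K library screened in concentration-response for blockade of dexamethasone (5 nM final)-induced GRE-bla reporter activity in HeLa cells; 18 h treatment, fluorescence read.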
row,Structure (SMILES),Potency
1,NC12CC3CC(CC(C3)C1)C2,inactive
2,O=C(Oc1ccccc1)c1ccccc1O,inactive
3,CC(C)CCOCc1ccccc1,inactive
4,Cc1ccnc2c1NC(=O)c1cccnc1N2C1CC1,inactive
5,CC(=O)OCC1=C(C(=O)O)N2C(=O)[C@@H](NC(=O)Cc3cccs3)[C@H]2SC1,inactive
6,CC1=C(C=O)C(C)(C)CC=C1,inactive
7,O=C(O)CCc1ccccc1,inactive
8,CCC[C@H](N[C@@H](C)C(=O)N1[C@H](C(=O)O)C[C@@H]2CCCC[C@@H]21)C(=O)OCC,inactive
9,CCN(CC)C(=O)Nc1ccc(OCC(O)CNC(C)(C)C)c(C(C)=O)c1 (stereo not given),inactive
